Screen size: about 5,500 compounds; about 2,000 (36%) were called active. About 18% were inconclusive and are not listed. No stated cut-off is given here; in the data, active means normalized growth mostly below about 0.91 (no sharp cut-off); inconclusive means no clear call, values can overlap the other calls; inactive means mostly above about 0.92. This is one part of the list.
Assay: chemical genetic growth profiling, strain panel (AID 1159580);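 further: tested at 20 µM; growth read once vehicle control cultures reached saturation at 30 °C; 1 = growth at the plate median or of vehicle wells; lower values mean less growth of the strain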
Settings: growth OD
[1] = S. cerevisiae deletion strains, locus YDL101C, strain DUN1, hits give low values
[2] = S. cerevisiae deletion strains, locus YHR030C, strain SLT2, hits give low values
[3] = S. cerevisiae deletion strains, locus YAL013W, strain DEP1, hits give low values
[4] = S. cerevisiae deletion strains, locus YBR229C, strain ROT2, hits give low values
[5] = S. cerevisiae deletion strains, locus YCL061C, strain MRC1, hits give low values
[6] = S. cerevisiae deletion strains, locus YDL134C, strain PPH21, hits give low values
[7] = S. cerevisiae deletion strains, locus YDR150W, strain NUM1, hits give low values
[8] = S. cerevisiae deletion strains, locus YEL061C, strain CIN8, hits give low values
[9] = S. cerevisiae deletion strains, locus YGR078C, strain PAC10, hits give low values
[10] = S. cerevisiae deletion strains, locus YHR087W, strain rtc3, hits give low values
[11] = S. cerevisiae deletion strains, locus YJR043C, strain POL32, hits give low values
[12] = S. cerevisiae deletion strains, locus YJR075W, strain HOC1, hits give low values
[13] = S. cerevisiae deletion strains, locus YKL190W, strain CNB1, hits give low values
[14] = S. cerevisiae deletion strains, locus YLR039C, strain RIC1, hits give low values
[15] = S. cerevisiae deletion strains, locus YLR058C, strain SHM2 (second series), hits give low values
[16] = S. cerevisiae deletion strains, locus YLR085C, strain ARP6, hits give low values
[17] = S. cerevisiae deletion strains, locus YLR262C, strain YPT6, hits give low values
[18] = S. cerevisiae deletion strains, locus YML094W, strain GIM5, hits give low values
[19] = S. cerevisiae deletion strains, locus YMR219W, strain ESC1, hits give low values
[20] = S. cerevisiae deletion strains, locus YMR263W, strain SAP30, hits give low values
[21] = S. cerevisiae deletion strains, locus YMR307W, strain GAS1, hits give low values
[22] = S. cerevisiae deletion strains, locus YNL153C, strain GIM3, hits give low values
[23] = S. cerevisiae deletion strains, locus YNL298W, strain CLA4 (second series), hits give low values
[24] = S. cerevisiae deletion strains, locus YNL322C, strain KRE1, hits give low values
[25] = S. cerevisiae deletion strains, locus YNR030W, strain Alg12, hits give low values
[26] = S. cerevisiae deletion strains, locus YPL055C, strain LGE1, hits give low values
[27] = S. cerevisiae deletion strains, locus YPL241C, strain CIN2, hits give low values
[28] = S. cerevisiae deletion strains, locus YPR135W, strain CTF4, hits give low values

Measured: normalized growth

Cc1c(Cl)cccc1N=C1SCC(=O)N1Cc1ccco1
inactive: S. cerevisiae deletion strains, locus YAR019C, strain CDC15, hits give low values 0.981 | S. cerevisiae deletion strains, locus YBL105C, strain PKC1, hits give low values 0.973 | S. cerevisiae deletion strains, locus YBR135W, strain CKS1, hits give low values 0.972 | S. cerevisiae deletion strains, locus YBR136W, strain MEC1, hits give low values 0.981 | S. cerevisiae deletion strains, locus YBR160W, strain CDC28, hits give low values 0.971 | S. cerevisiae deletion strains, locus YDL017W, strain CDC7, hits give low values 0.974 | S. cerevisiae deletion strains, locus YDL028C, strain MPS1, hits give low values 0.977 | [1] 0.979 | S. cerevisiae deletion strains, locus YDL108W, strain KIN28, hits give low values 0.972 | S. cerevisiae deletion strains, locus YDL132W, strain cdc53, hits give low values 0.978 | S. cerevisiae deletion strains, locus YDL214C, strain PRR2, hits give low values 0.905 | S. cerevisiae deletion strains, locus YDR052C, strain DBF4, hits give low values 0.986 | S. cerevisiae deletion strains, locus YDR054C, strain cdc34, hits give low values 0.96 | S. cerevisiae deletion strains, locus YDR226W, strain ADK1, hits give low values 0.98 | S. cerevisiae deletion strains, locus YDR477W, strain SNF1, hits give low values 0.918 | S. cerevisiae deletion strains, locus YER123W, strain YCK3, hits give low values 0.884 | S. cerevisiae deletion strains, locus YER133W, strain GLC7, hits give low values 0.915 | S. cerevisiae deletion strains, locus YFL009W, strain cdc4, hits give low values 0.969 | S. cerevisiae deletion strains, locus YFL029C, strain CAK1, hits give low values 0.971 | S. cerevisiae deletion strains, locus YFR003C, strain YPI1, hits give low values 0.969 | S. cerevisiae deletion strains, locus YFR019W, strain FAB1, hits give low values 0.918 | S. cerevisiae deletion strains, locus YFR028C, strain CDC14, hits give low values 0.964 | S. cerevisiae deletion strains, locus YGR040W, strain KSS1, hits give low values 0.912 | S. cerevisiae deletion strains, locus YGR052W, strain FMP48, hits give low values 1 | S. cerevisiae deletion strains, locus YGR092W, strain DBF2, hits give low values 0.943 | S. cerevisiae deletion strains, locus YHR079C, strain IRE1, hits give low values 0.888 | S. cerevisiae deletion strains, locus YHR082C, strain KSP1, hits give low values 0.942 | S. cerevisiae deletion strains, locus YHR205W, strain SCH9, hits give low values 0.896 | S. cerevisiae deletion strains, locus YIL147C, strain SLN1, hits give low values 0.975 | S. cerevisiae deletion strains, locus YJL095W, strain BCK1, hits give low values 0.823 | S. cerevisiae deletion strains, locus YJL128C, strain PBS2, hits give low values 0.951 | S. cerevisiae deletion strains, locus YJL157C, strain FAR1, hits give low values 0.936 | S. cerevisiae deletion strains, locus YJR016C, strain ILV3, hits give low values 0.969 | S. cerevisiae deletion strains, locus YJR066W, strain TOR1 (second series), hits give low values 0.903 | S. cerevisiae deletion strains, locus YJR066W, strain TOR1, hits give low values 0.893 | S. cerevisiae deletion strains, locus YKL048C, strain ELM1, hits give low values 0.975 | S. cerevisiae deletion strains, locus YKL067W, strain YNK1, hits give low values 0.903 | S. cerevisiae deletion strains, locus YKL101W, strain HSL1, hits give low values 0.923 | S. cerevisiae deletion strains, locus YKL193C, strain SDS22, hits give low values 0.966 | S. cerevisiae deletion strains, locus YKL203C, strain TOR2, hits give low values 0.954 | S. cerevisiae deletion strains, locus YLR133W, strain CKI1, hits give low values 0.918 | S. cerevisiae deletion strains, locus YLR403W, strain SFP1, hits give low values 0.918 | S. cerevisiae deletion strains, locus YML070W, strain DAK1, hits give low values 0.892 | S. cerevisiae deletion strains, locus YMR001C, strain CDC5, hits give low values 0.973 | S. cerevisiae deletion strains, locus YMR205C, strain PFK2 (second series), hits give low values 0.919 | S. cerevisiae deletion strains, locus YMR277W, strain FCP1, hits give low values 0.969 | S. cerevisiae deletion strains, locus YNL006W, strain LST8, hits give low values 0.974 | S. cerevisiae deletion strains, locus YNL020C, strain ARK1, hits give low values 0.914 | S. cerevisiae deletion strains, locus YNL161W, strain CBK1, hits give low values 0.978 | S. cerevisiae deletion strains, locus YNL183C, strain NPR1, hits give low values 0.849 | S. cerevisiae deletion strains, locus YNL207W, strain RIO2, hits give low values 0.974 | S. cerevisiae deletion strains, locus YNL222W, strain SSU72, hits give low values 0.969 | S. cerevisiae deletion strains, locus YNL307C, strain MCK1 (second series), hits give low values 0.892 | S. cerevisiae deletion strains, locus YOL078W, strain AVO1, hits give low values 0.978 | S. cerevisiae deletion strains, locus YOL136C, strain PFK27, hits give low values 0.889 | S. cerevisiae deletion strains, locus YOR061W, strain CKA2, hits give low values 0.925 | S. cerevisiae deletion strains, locus YOR119C, strain RIO1, hits give low values 0.998 | S. cerevisiae deletion strains, locus YOR231W, strain MKK1, hits give low values 0.885 | S. cerevisiae deletion strains, locus YOR329C, strain SCD5, hits give low values 0.976 | S. cerevisiae deletion strains, locus YPL031C, strain PHO85, hits give low values 0.897 | S. cerevisiae deletion strains, locus YPL153C, strain RAD53, hits give low values 0.916 | S. cerevisiae deletion strains, locus YPL204W, strain HRR25, hits give low values 0.89 | S. cerevisiae deletion strains, locus YPL209C, strain IPL1, hits give low values 0.976 | S. cerevisiae deletion strains, locus YPR025C, strain CCL1, hits give low values 0.975 | S. cerevisiae deletion strains, locus YPR106W, strain ISR1, hits give low values 0.963 | S. cerevisiae deletion strains, locus YPR111W, strain DBF20, hits give low values 0.954 | S. cerevisiae deletion strains, strain NNK1, hits give low values 0.951 | S. cerevisiae deletion strains, strain TSCII, hits give low values 0.976
active: [2] 0.758 | S. cerevisiae deletion strains, locus YLR113W, strain HOG1, hits give low values 0.809 | S. cerevisiae deletion strains, locus YPL256C, strain CLN2, hits give low values 0.791

S=c1[nH]nc(-c2ccco2)n1-c1ccc2c(c1)OCCO2
inactive: [3] 0.998 | [4] 0.985 | [5] 0.994 | [1] 0.989 | [6] 0.991 | [7] 1.02 | [8] 1.02 | [9] 0.979 | [2] 1.05 | [10] 0.983 | [11] 0.987 | [12] 0.985 | [13] 0.989 | [14] 0.972 | [15] 0.98 | [16] 0.994 | [17] 0.991 | [18] 1 | [19] 0.991 | [20] 1.02 | [21] 1.05 | [22] 0.993 | [23] 1.01 | [24] 0.988 | [25] 1.01 | S. cerevisiae deletion strains, locus YOL006C, strain TOP1, hits give low values 0.978 | [26] 0.971 | [27] 1 | [28] 1.06 | S. cerevisiae strains, strain wild type, hits give low values 0.979

O=C(CSc1nnc(-c2ccco2)n1-c1ccc2c(c1)OCCO2)c1cccc(F)c1
inactive: [3] 0.983 | [4] 1 | [5] 0.997 | [1] 0.987 | [6] 1 | [7] 1.01 | [8] 0.984 | [9] 0.988 | S. cerevisiae deletion strains, locus YGR229C, strain SMI1, hits give low values 1 | [2] 0.961 | [10] 1 | S. cerevisiae deletion strains, locus YJL187C, strain SWE1, hits give low values 1.01 | [11] 0.997 | [12] 1.01 | [13] 1 | [14] 0.916 | [15] 1.01 | [16] 0.978 | [17] 0.954 | [18] 0.983 | [19] 0.988 | [20] 0.909 | [21] 0.77 | [22] 0.988 | [23] 0.977 | [24] 0.989 | [25] 0.988 | [26] 0.968 | [27] 0.994 | [28] 0.854

Reference: PubChem BioAssay AID1159580 (chemical genetic matrix, 2015)
